DAX1 inh-1: DAX1 (NR0B1) inhibitors on StAR promoter, primary screen, cell-based, luminescence, SF-1 (NR5A1), full-length DAX-1. HEK293T StAR-luciferase reporter, SF-1/DAX-1 repression relief. inhibition, % at 6.8 µM. 370,000 compounds, 1.1% hits;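 active = inhibition above the mean over all tested compounds plus 3 SD, cut at about 3.6% in these data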;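 also: 0% = DAX-1 cells with DMSO and 100% = cells lacking DAX-1 with DMSO; higher inhibition means more luminescence from relief of DAX-1 repression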
hcDAF-12 act: H. contortus DAF-12 nuclear receptor activators, primary screen, cell-based, luminescence, HEK293, lit1-tk-luc reporter; 370,000 compounds, 1.4% hits; HEK293 hcDAF-12 lit1-tk-luc reporter; 0% DMSO, 100% Δ7-dafachronic acid; AID 652067, 2013; activation, % at 6.8 µM;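 active = activation above the mean of all tested compounds plus 3 SD, cut at about 5.5% in these data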;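 also: 100% = response to 3 µM Δ7-dafachronic acid high control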
FXN GAA850 act: FXN promoter activators, primary screen, cell-based, luciferase luminescence, HEK293 lucGAA850; HEK293 lucGAA850 FXN promoter luciferase reporter, 24 h; percent of 10 µM SAHA response; activation, % at 6 µM; 360,000 compounds, 0.56% hits; AID 540364, 2011;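 active = activation above the average of all compounds screened plus 3 SD, cutoff fixed separately per campaign, cut at about 7.5% in these data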;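 also: 0% = DMSO wells and 100% = 10 µM SAHA wells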
hgDAF12 agonist: H. glycines DAF-12 receptor agonists, primary screen, cell-based, luminescence, HEK293, GAL4 fusion, UAS-luciferase; activation, % at 6.8 µM; Nuclear hormone receptor DAF-12 (Heterodera glycines), GAL4 fusion; HEK293 GAL4-hgDAF12 UAS-luciferase reporter, agonist luminescence; normalized to butyrate control; 370,000 compounds, 1.8% hits;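 active = activation above a cutoff set at the mean of all screened compounds plus 3 SD, cut at about 10% in these data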;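 also: 0% = DMSO wells and 100% = sodium butyrate wells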
DAX1 inh-2: DAX1 (NR0B1) inhibitors, primary screen, cell-based, HEK293, Gal4-DAX1, luciferase luminescence; HEK293 Gal4-DAX1 luciferase reporter; 340,000 compounds, 0.99% hits; inhibition, % at 6.75 µM; AID 504766, 2011;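 active = inhibition above the mean over all tested compounds plus 3 SD, cut at about 4.2% in these data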;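 also: 0% = DAX1-transfected cells with DMSO and 100% = empty-vector control cells with DMSO; inhibition shows as a rise in luminescence from relieved DAX1 repression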
Target sequence (P51843 207-470 limits assumed): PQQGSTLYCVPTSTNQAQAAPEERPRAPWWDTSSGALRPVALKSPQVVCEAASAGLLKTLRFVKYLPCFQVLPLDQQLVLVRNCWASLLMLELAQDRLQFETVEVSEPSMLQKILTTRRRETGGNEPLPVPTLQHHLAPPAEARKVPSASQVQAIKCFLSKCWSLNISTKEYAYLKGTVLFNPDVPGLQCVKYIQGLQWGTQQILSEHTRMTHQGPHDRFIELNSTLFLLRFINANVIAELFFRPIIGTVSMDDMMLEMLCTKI
ssDAF12 agonist: S. stercoralis DAF-12 nuclear receptor activators, primary screen, cell-based, luminescence, HEK293, GRIP1 co-expression, lit1-tk-luc. activation, % at 6.8 µM. 370,000 compounds, 1% hits. HEK293 ssDAF-12/GRIP1 lit1-tk-luc reporter; % of 3 µM dafachronic acid response. Nuclear hormone receptor DAF-12 (Strongyloides stercoralis);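 active = activation above the mean over all tested compounds plus 3 SD, cut at about 0.9% in these data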;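 also: 0% = DMSO-only wells and 100% = 3 µM delta7-dafachronic acid wells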
LXRb hcDAF ctr: LXR agonists, Gal4 luciferase reporter, confirmation, counter-screen for hcDAF-12 agonist project, cell-based, luminescence, HEK293, H. contortus campaign | AID 743027, 2013 | shares compounds with hcDAF-12 act | activation, % at 6.8 µM | 3,400 tested, under 10 active | HEK293 Gal4-LXR tk-luc reporter, 24 h; normalized: DMSO 0%, positive control 100%;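 active = mean percent activation of the reporter above a cutoff set as the average over tested compounds plus their standard deviation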
hcDAF12 ag: H. contortus DAF-12 receptor agonists, confirmation, cell-based, luminescence, HEK293, lit1-tk-luc, triplicate | shares compounds with hcDAF-12 act | HEK293 hcDAF-12 lit1-tk-luc reporter; % of Δ7-dafachronic acid response | activation, % at 6.8 µM | 3,400 compounds, 61% hits | AID 743032, 2013;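 active = mean activation across triplicate tests above the threshold derived from the earlier primary screen, cut at about 5.5% in these data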;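 also: 0% = DMSO only wells and 100% = 3 µM Δ7-dafachronic acid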
hgDAF12 ag: H. glycines DAF-12 receptor agonists, confirmation, cell-based, luminescence, HEK293, GAL4-LBD fusion. 3,300 compounds, 80% hits. HEK293 GAL4-hgDAF12 luciferase reporter, agonist mode; percent of butyrate response. shares compounds with hgDAF12 agonist. AID 743050, 2013. activation, % at 6.8 µM;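 active = mean activation over triplicate wells above the hit cutoff derived from the earlier primary screen, cut at about 11% in these data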;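 also: 0% = DMSO low control and 100% = 2 mM sodium butyrate high control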
LXR ag 2: LXR agonists, Gal4 luciferase reporter, confirmation, counter-screen for hgDAF-12 agonist project, cell-based, luminescence, HEK293, H. glycines campaign. activation, % at 6.8 µM. 3,300 tested, under 10 active. 24 h. shares compounds with hgDAF12 agonist;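 active = mean activation of the triplicate above a set limit carried over from the primary screen, none filed active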
Starred values were filed as active, the others as inactive; / = no result shown. In the library only some 4.5% were active in any assay of this set; here they are far more common.

SMILES	DAX1 inh-1	hcDAF-12 act	FXN GAA850 act	hgDAF12 agonist	DAX1 inh-2	ssDAF12 agonist	LXRb hcDAF ctr	hcDAF12 ag	hgDAF12 ag	LXR ag 2
O=C(Nc1ccon1)c1ccc(OC2CCCC2)cc1	4.5*	7.2*	6	14*	0	0	1	5	14*	1
C(=C\n1nnc2ccccc21)/c1ccccn1	3	8.4*	2	19*	1	1.2*	2	7.5*	24*	1
COc1ccc(-c2cccc(NC(=O)c3ccco3)c2)nn1	-3	-2	-1	1	0	-2	/	/	/	/
Cc1cnc(NC(=O)C2(C)CCN2C(=O)C(C)C)s1 (stereo not given)	0	2	0	4	/	-1	/	/	/	/
Cc1cccc(C)c1-n1nnnc1C1(C)CCC(=O)N1Cc1cccnc1 (stereo not given)	0	0	/	1	/	-1	/	/	/	/
O=C1c2ccccc2-c2nc3ccccc3cc21	2	7.9*	6	15*	4	1.0*	1	9.9*	17*	1
CCOC(=O)C(C)Oc1cccc2c(=O)n(CC(=O)Nc3cccc(OC)c3)ccc12 (stereo not given)	-1	-1	-1	-2	0	-1	/	/	/	/
CC(C)C[C@H]1COc2cc(Br)ccc2S(=O)(=O)N1Cc1cn(CCC2OCCO2)nn1	-1	0	/	1	/	-1	/	/	/	/
CC(C)C[C@@H](CN1CCCC1CN1C(=S)NC[C@@H]1Cc1ccccc1)N1C[C@H](Cc2ccc(O)cc2)N(CCc2ccccc2)C1=S (stereo not given in full)	2	-1	/	-2	/	-1	/	/	/	/
COc1ccccc1CCn1cnc(-c2ccc(F)cc2)c1CC(C)C	-2	-3	/	0	/	-2	/	/	/	/
CC1=NC(=O)C(N=Nc2cccc(C(=O)O)c2)N1c1ccccc1 (stereo not given)	3	10*	-4	16*	-4	1.5*	1	13*	16*	1
O=C(N/N=C/c1ccc(OCc2ccccc2)cc1)c1ccco1	0	2	4	7	4	0	/	/	/	/
C[C@@H]1COc2cc(Br)ccc2S(=O)(=O)N1Cc1cn(Cc2ccc(C(F)(F)F)cc2)nn1	1	0	/	0	/	-1	/	/	/	/
COc1ccc2c(c1)C[C@@H](CON1C(C)(C)CCCC1(C)C)N2S(=O)(=O)c1ccc(C)cc1	/	-4	/	0	/	-2	/	/	/	/
O=C(Nc1cccc(O)c1)c1c(O)c2ccccc2[nH]c1=O	2	14*	3	13*	5.0*	3.9*	2	15*	24*	1
O=C(Nc1ccc(Cl)cn1)c1ccccc1F	3	6.6*	-3	15*	2	1.2*	1	7.8*	18*	1
CN(C(=O)CCc1nnc(-c2ccc(-c3ccccc3)cc2)o1)C1CCOCC1	-5	-6	-7	-6	-1	-2	/	/	/	/
Cc1csc(NC(=O)c2ccc3nc[nH]c3c2)n1	2	9.8*	0	20*	1	0	1	5	20*	1
Cc1ccc(Nc2nc(-c3ccc(S(=O)(=O)N4CCOCC4)cc3)cs2)cc1	-1	-1	2	-1	-2	-1	/	/	/	/
O=C(Nc1ccn(-c2ccccc2)n1)c1ccccc1Br	1	0	6	20*	2	0	/	/	5	0
CC(=O)Nc1ccc2nc(NC(=O)CS(=O)(=O)c3ccccc3)sc2c1	1	1	1	2	0	0	/	/	/	/
Nc1ncnc2c1ncn2[C@@H]1O[C@H](C(=O)N[C@@H](CCc2ccccc2)C(=O)N2CCN(C(=O)C(F)(F)F)CC2)[C@@H](O)[C@H]1O	1	-1	/	-3	/	-1	/	/	/	/
O=C(Nc1nc2ccccc2s1)c1ccc(Cl)s1	4.0*	8.4*	1	15*	6.5*	0	2	7.2*	21*	1
Clc1ccc(-c2nsc(N3CCOCC3)n2)c(Cl)c1	2	8.6*	4	16*	1	1	1	3	16*	1
Cc1cccc(C(=O)Nc2ccc3ccccc3c2)c1	3	7.0*	3	14*	6.8*	1	2	6.5*	23*	1
SMILES	DAX1 inh-1	hcDAF-12 act	FXN GAA850 act	hgDAF12 agonist	DAX1 inh-2	ssDAF12 agonist	LXRb hcDAF ctr	hcDAF12 ag	hgDAF12 ag	LXR ag 2
CC(=O)N1CCc2cc(Br)cc(S(=O)(=O)CCC(=O)N3CCN(c4ccccn4)CC3)c21	-1	-1	1	-1	0	-1	/	/	/	/
Cc1cc(N2CCOCC2)n2ncc(-c3ccccc3Cl)c2n1	3	6.9*	5	18*	4	0	1	7.0*	16*	1
O=C(Nc1ccc2ccccc2n1)c1ccccc1Cl	1	7.2*	4	16*	3	0	2	5.7*	18*	1
Cc1ccc(NC(=O)C(=O)c2c[nH]c3ccccc23)cc1	2	7.2*	6	20*	3	1	2	5	22*	1
Cc1cc2nc(-c3ccc[nH]c3=O)[nH]c2cc1C	3	7.6*	-4	15*	-5	1.2*	2	7.9*	12*	1
Oc1ccccc1/C=N/Nc1cccc2cccnc12	2	2	7	1	2	1	/	/	/	/

Source: PubChem
